Measurements from ChEMBL document CHEMBL1157539, “Thousands of chemical starting points for antimalarial lead identification” (Nature, 2010).

Columns and labels:
Type in all cases: functional
Plasmodium falciparum [1] = experiment: GSK_TCMDC: Inhibition of Plasmodium falciparum 3D7 in whole red blood cells, using parasite LDH activity as an index of growth. Test compounds present at 2uM
Plasmodium falciparum [2] = experiment: GSK_TCMDC: Inhibition of Plasmodium falciparum Dd2 in whole red blood cells, using parasite LDH activity as an index of growth. Test compounds present at 2uM
HepG2 = experiment: GSK_TCMDC: Percent inhibition of human HepG2 cell line. Test compounds present at 10uM.

Row | Compound | Inhibition (Plasmodium falciparum [1]) [%] | Inhibition (Plasmodium falciparum [2]) [%] | Inhibition (HepG2) [%]
1 | COc1ccc(NC(=O)Nc2ccc(-c3ccccc3)cc2Cl)cc1N1CCN(C)CC1 | 90 | 30 | 40
2 | CN(C)c1ccc(CN2CCC(CNC(=O)c3cc(-c4ccccc4F)cs3)C2)cc1.O=C(O)C(F)(F)F (stereo not drawn) | 100 | 33 | 35
3 | O=C(/C=C/c1ccc(Cl)c(Cl)c1)NCCCCCN1CCCN(C(=O)Nc2ccc(Cl)c(C(F)(F)F)c2)CC1 | 100 | 16 | 35
4 | COc1ccc(Cl)cc1NC(=O)C(C)N1CCN(S(=O)(=O)c2ccccc2F)CC1 (stereo not drawn) | 93 | 66 | 5
5 | Nc1nc(N)c2c(ccc3c2ccn3CCCCO)n1 | 93 | 49 | 61
6 | CN1CCCc2ccc(NC(=O)c3cc(-c4ccc(Cl)cc4)cs3)cc2C1.O=C(O)C(F)(F)F | 94 | 40 | 35
7 | Cc1ccc2nc(C)cc(N/N=C/c3ccc([N+](=O)[O-])o3)c2c1 | 100 | 99 | 15
8 | Cl.O=[N+]([O-])c1cccc(-c2nc3cc(C4=NC5CCCCC5N4)ccc3[nH]2)c1 (stereo not drawn) | 100 | 81 | 4
9 | Cc1c(-c2cccc(C(C)(C)NC3CCN(Cc4ccccc4)CC3)c2)cnc(N)c1C.Cl | 100 | 39 | 14
10 | CCOc1cc(C(=O)NC2CC(C)(C)N(C)C(C)(C)C2)ccc1-c1nc2cc(Cl)c(Cl)cc2[nH]1 | 100 | 49 | 64
11 | CC1(CCN2CCC(c3c[nH]c4cnccc34)CC2)CCCc2c(Br)cccc2C1=O.Cl (stereo not drawn) | 100 | 66 | 14
